This is an account of results in PubChem BioAssay AID2315 (National Center for Advancing Translational Sciences (NCATS), 2010).

The whole screen tested about 290,000 compounds, of which about 27,000 (9.3%) were called active. Many of the other results were omitted from the sample, so actives are more common in it than they were. A number with no mark means an inactive call. Cut-off read from the data, not from the text of the source: active = inhibition mostly above about 28% (no sharp cut-off); inactive = mostly below about 43%.

The test is described as follows: A qHTS for Small Molecule Inhibitors of Shiga Toxin. Note: 0% is about no effect. The note with it: Vero cells, Shiga toxin protein synthesis inhibition reporter; at 38.7 µM, hits give high values. For orientation: Quantitative high-throughput screening tests each substance at several concentrations.
Turning to `Cc1cccc(-n2c(C)cc(/C=N/NC(N)=S)c2C)c1`, the inhibition (as a rule, the change of the read-out against control, counted positive when it falls) is -4.48%. In the case of `CC(CNC(=O)c1ccc(Br)o1)NC(=O)c1ccc(Br)o1` (centres undefined), the inhibition is 10.2%. For the compound `CCOc1ccc(C(=O)Nc2cccc(SC)c2)cc1`, the inhibition was 47.7% (active). Take `CCN(CC)S(=O)(=O)c1ccc(N2CCCC2)c(NS(=O)(=O)c2cccs2)c1`: the inhibition was 21%. Then `O=C(CN1CCN(Cc2ccccc2)CC1)Nc1ccc(F)c(F)c1`, with 14.5%. Consider `CC(C)n1c(=O)[nH]c2cc(C(=O)Nc3ccccc3)ccc21`, for which the inhibition was -20.3%. The result for `Cc1nonc1NC(=O)c1ccccc1Br` reads 30.3%.

Regarding `Cc1ccc(OCC(=O)NCCCNC(=O)c2ccco2)cc1C`, the inhibition was -2.33%. For `Cc1ccc(S(=O)(=O)CC(=O)Nc2nnc(C)s2)cc1`, the inhibition is -7.78%. Regarding `CCCn1c2ccccc2c2cnn(CC(=O)NCCCN3CCCCC3CC)c(=O)c21` (centres undefined), the inhibition was -4.97%. As to `COc1ccc(-c2nc3ccccc3c(=O)n2CCc2ccc(O)cc2)cc1`, the inhibition is 40.9%. As for `CC(=O)c1cc(C#N)c(N2CC(C)OC(C)C2)nc1C` (centres undefined), the inhibition is -8.18%. Then `CC(C)CNS(=O)(=O)c1ccc(C(=O)Nc2ccc3c(c2)OCO3)cc1`, with -14.7%.

As for `COc1ccc(C2CC(c3ccccc3)=NN2C(=O)c2ccc(Cl)c([N+](=O)[O-])c2)cc1` (centres undefined), the inhibition is -3.59%.

With `CCCc1c(C(=O)Nc2ccc(F)cc2)cnn1-c1ccccc1`, the inhibition is 58.3% (active). With `Cc1csc(NC(=O)CN2CCCCCC2)n1`, the inhibition was -8.35%. With `CCCN1CCC(=O)N(C(CSc2ccc(OC)cc2)Cc2ccccc2)CC1` (centres undefined), the inhibition is -5.53%. The result for `COc1ccccc1-c1c(C)nn2c(C)c(C(C)=O)cnc12` reads 3.88%; that for `CCOC(=O)CSc1nnc(CNc2ccc(F)cc2)o1`, -20.4%; that for `COc1ccc2nc(Nc3nc(-c4cc5ccccc5oc4=O)cs3)sc2c1`, 61.7%. Then `COc1ccc(C)cc1NC(=O)NCCCCc1ccccc1`, with 14.6%; and `CN(CCC(=O)Nc1cc(S(=O)(=O)N(C)C)ccc1Cl)CC(=O)Nc1ccc(F)cc1`, with 1.75%; and `CCOC(=O)c1c(NC(=S)NC(=O)/C=C/c2cccs2)sc(C)c1C`, with -10.9%. Consider `O=C(NNC(=O)C1C2CCC(C2)C1C(=O)O)c1ccc(Cl)cc1` (centres undefined), for which the inhibition was 57.3% (active). For the compound `CC(=O)NC(CC(=O)Nc1cccc(S(=O)(=O)N2CCCC2)c1)c1ccccc1` (centres undefined), the inhibition is -34.1%.

For the compound `CC(NC(=O)c1ccccc1C(=O)O)c1ccc(-n2ccnc2)cc1` (centres undefined), the inhibition was 14.3%. `CCc1cc(=O)oc2c(C)c(OCC(=O)NCCN3CCOCC3)ccc12`: the inhibition is -2.76%. As to `Cc1nn(C)cc1C(=O)NNC(=S)Nc1ccc(Cl)cc1`, the inhibition was 3.52%. As for `CCN1C(=O)/C(=C2\SC(N3CCCCC3)=NC2=O)c2ccccc21`, the inhibition was 52.1% (active). On to `COc1ccc(-n2ncc3c(SCC(=O)NNC(C)=O)ncnc32)cc1`, for which the inhibition was 25.6% (active). For `COc1ccc(C(=O)Nc2cccc(S(C)(=O)=O)c2)cc1`, the inhibition is 21.9%.

Regarding `O=C(NCc1ccco1)/C(=C/c1cccc([N+](=O)[O-])c1)NC(=O)c1ccco1`, the inhibition is -2.89%.

In the case of `Cc1ccc(-n2ncc(C(=O)NC3CC3)c2C2CCN(C(=O)OC(C)(C)C)CC2)c(C)c1`, the inhibition was 16.2%. The result for `Cc1cccc(OCc2ccc(C(=O)Nc3ccc(F)cc3)cc2)c1` reads -8.13%; that for `O=[N+]([O-])C(=c1ccc2c(c1)N1C3=C(CCCC3)CC3CCCCC31N=2)[N+](=O)[O-]` (centres undefined), 27.4%; that for `COCCN1C(=O)C(=O)/C(=C(/O)c2ccc(S(=O)(=O)N3CCOCC3)cc2)C1c1ccc(OC)c(OC)c1` (centres undefined), -8.01%. In the case of `C/C(=N/NC(=O)c1ccncc1)c1ccc2c(c1)OCO2`, the inhibition was 1.65%. In the case of `Cc1c(Cl)cccc1NC(=O)NCc1ccc(C)n1C`, the inhibition was -6.17%. The result for `CCn1c(SCC(=O)Nc2ccc(Br)cc2)nc2sc3c(c2c1=O)CCN(C)C3` reads 18.8%; that for `O=C(CCN1C(=O)C2C3CCC(C3)C2C1=O)Nc1ccc(Cl)cc1Cl` (centres undefined), 30.5%; that for `CCCOc1cccc(C(=O)Nc2ccccc2C(=O)N2CCN(C)CC2)c1`, 1.15%.

Regarding `OC(COc1ccc2ccccc2c1)CN1CCOCC1` (centres undefined), the inhibition was 26.8% (active).

Consider `O=C(NCc1csc(-c2cccs2)n1)C1CC1`, for which the inhibition is 68.5% (active). As for `CCOC(=O)C1(CCOc2ccccc2)CCN(Cc2ccc(C#CCCO)cc2)CC1`, the inhibition was -10.3%. On to `COc1ccc(-c2cn3ccc(C)cc3n2)cc1`, for which the inhibition is -17.1%. For `COc1ccc(C(=O)OCC(=O)Nc2cccc(C(C)=O)c2)cc1OC`, the inhibition is 8.39%. For the compound `COCCCNC(=O)CN1C(=O)CSc2ccc(S(=O)(=O)N3CCOCC3)cc21`, the inhibition was 15.9%. In the case of `c1ccc2sc(SNC3CCCCC3)nc2c1`, the inhibition was 25.3%. Turning to `O=C(c1ccccc1)N1CCN(C(=O)N2CCCCC2)CC1`, the inhibition was -25.1%. As for `CNc1nc(-c2ccccc2)cc(-c2ccccc2)n1`, the inhibition was 1.28%. On to `Cc1ccc2nc(-c3ccc(SCC(=O)Nc4cc(C)on4)nc3)[nH]c2c1`, for which the inhibition is 71.3% (active). Then `COCc1cc(C)n(CC(=O)NCC2CCCO2)c(=O)c1C#N` (centres undefined), with -20.7%; and `COc1ccccc1N1N=C(c2cccs2)CC1c1ccccc1` (centres undefined), with 36.3% (active).

Consider `Cc1nc(Cl)cc(N/N=C/c2ccccc2)n1`, for which the inhibition is 47.5%. For `CCOC(=O)c1c(-c2ccccc2)oc2cc(Br)c(O)c(C=O)c12`, the inhibition is 3%.

Consider `CC1CCCCN1C(=O)CCS(=O)(=O)Cc1ccccc1` (centres undefined), for which the inhibition was 24.6%.

As to `COc1cccc(NC(=O)CCc2nnc3ccc(N4CCC(C)CC4)nn23)c1`, the inhibition is 2.02%. For `Cc1ccc2c(c1)N(CC(=O)NCCCN1CCCCC1)C(=O)c1cccnc1O2`, the inhibition was 2.73%.

For the compound `CCC(C)Cn1c(O)cc2nn(-c3nc4ccccc4s3)c(=O)c-2c1C` (centres undefined), the inhibition is 29.1%.

With `COc1ccc(-c2nn(CCC#N)cc2C(=O)Nc2ccc(C(C)=O)cc2)cc1`, the inhibition was 25.5%.

Consider `CCCc1cc(=O)[nH]c(SCC(=O)Nc2sc3c(c2C#N)CCCC3)n1`, for which the inhibition was -2.72%. For the compound `COc1ccc(C(=O)Nc2ccc(C(=O)NCC3CCCO3)cc2)c(OC)c1OC` (centres undefined), the inhibition was -2.17%. Then `O=C(NCCNc1ccccc1[N+](=O)[O-])c1ccccc1F`, with 61.5% (active); and `CCN(CC)c1ccc2c(Nc3ccccc3)c(C=O)c(=O)oc2c1`, with 29.5%. As to `CC(C)(C)C1CCC(=NNC(=O)c2ccc(Br)o2)CC1` (centres undefined), the inhibition was 50.9% (active). Consider `Cc1ccc(S(=O)(=O)c2ccc(Oc3ccccc3)cc2)cc1`, for which the inhibition is -11.7%. For `O=C(NCN1CCN(CCO)CC1)c1cnccn1`, the inhibition was 13%.

In the case of `Cc1ccc(C(=O)NC2CCN(C(=O)Nc3ccccc3Cl)CC2)cc1`, the inhibition is -5.62%. On to `NS(=O)(=O)c1ccc(NC(=O)COC(=O)c2ccc(Cl)nc2)cc1`, for which the inhibition is -4.23%. As to `Cc1cc(-c2csc(N)n2)c(C)n1Cc1ccccc1`, the inhibition was 28.2% (active). On to `CCOc1ccc(CCNC(=O)Nc2ccccc2)cc1OCC`, for which the inhibition is 7.13%. On to `CC(C)(C)N(Cc1ccccc1)C(=O)c1ccncc1`, for which the inhibition is -5.35%. Turning to `O=C(Nc1ccccc1Cl)Nn1cnnc1`, the inhibition is 14.1%. In the case of `O=S(=O)(NC1CC1)c1ccc(F)c(F)c1`, the inhibition was 20.3%. Take `COc1cc(OC)cc(C(=O)OCC(=O)Nc2sccc2C(N)=O)c1`: the inhibition was -3.26%.

`COc1cccc(N(C(=O)C2COc3ccccc3O2)C(C(=O)NC2CCCCC2)c2ccc(O)cc2)c1` (centres undefined): the inhibition was -2.98%. Then `COc1ccc(C(=O)NC(C)c2nccs2)cc1OC1CCN(C(C)C)CC1` (centres undefined), with -1.47%. For the compound `COc1ccc(NC(=O)N2CCCC(c3nc(-c4ccc(F)cc4)no3)C2)cc1` (centres undefined), the inhibition is 96% (active). `Cc1ccc(NC(=S)N/N=C2/CCCc3c(C)cc(C)cc32)cc1`: the inhibition was -4.99%. As to `COc1ccc(NC(=O)CSCc2ccc([N+](=O)[O-])cc2)cc1OC`, the inhibition is -3.27%. The result for `O=C1CCCN2N=C(SCC(=O)Nc3ccc(Br)cc3)SC2=N1` reads -4.09%; that for `COC(=O)c1cc(C(=O)NC(C)C2CC3CCC2C3)cc([N+](=O)[O-])c1` (centres undefined), -13%; that for `O=C(N/N=C/c1ccco1)c1ccc(C(=O)N/N=C/c2ccco2)o1`, -3.95%. The result for `CC(=O)NC(=S)Nc1ccc(NC(=O)c2cccnc2)cc1` reads 24.9%. Regarding `Cc1ccc(S(=O)(=O)N2CCN=C2SCc2c(F)cccc2Cl)cc1`, the inhibition was -2.63%. The result for `CN(CCOc1ccccc1)C(=O)c1cc(COc2c(F)cccc2F)on1` reads 28.4%; that for `O=C(Nc1nnc(CCc2ccccc2)s1)C1CCCO1` (centres undefined), 39.5%. Turning to `Cc1c(CC(=O)NCCCCCC(=O)O)c(=O)oc2cc3occ(-c4ccccc4)c3cc12`, the inhibition is -4.34%. For the compound `O=C(c1ccc(F)cc1)n1c(=S)nc2ccccn21`, the inhibition was 82.6% (active). In the case of `CC(C)(C)Nc1c(N)c(=O)oc2ccccc12`, the inhibition is 10.6%. With `CCOC(=O)c1c(S(=O)(=O)Nc2ccc(CN3CCC(C)CC3)cc2)c(C)n(C)c1C`, the inhibition is -3.73%.

As for `CCN(C(=O)COC(=O)c1cc(NS(=O)(=O)c2ccc(Cl)c([N+](=O)[O-])c2)ccc1O)C1CCCCC1`, the inhibition was -7.83%. Then `Cc1[nH]n(-c2ccc(Cl)cc2)c(=O)c1/C=N/n1c(C)nc2ccccc2c1=O`, with 38.2%. Turning to `CC(=O)Nc1ccc(Nc2ncnc3c2nnn3Cc2ccccc2Cl)cc1`, the inhibition was -4.64%.
